Assays:
Assay in all cases: PBM binding z-score (relative to random genomic background probes); higher = stronger binding; sequences stand for … in GC…GCGATTGACAGCGTAGAATGAAGG
[1] = test system: FXR:RXRa (NR concentration 270 nM, RXRa partner concentration 90 nM)
In short: (§1)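 Random background probes are the reference for binding z-scores. These scores derive from regression-normalized fluorescence on custom Agilent 4×180K protein-binding microarrays incubated 1 h with ligand-free nuclear receptor dimers. Binding was detected with antibodies against each partner (one per run).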

[2] = test system: LXRa:RXRa (NR concentration 270 nM, RXRa partner concentration 90 nM)
In short: as §1

[3] = test system: LXRa homodimer (NR concentration 270 nM)
In short: as §1

[4] = test system: LXRb homodimer (NR concentration 270 nM)
In short: as §1

[5] = test system: PPARa:RXRa (NR concentration 270 nM, RXRa partner concentration 90 nM)
In short: as §1

[6] = test system: PPARg:RXRa (NR concentration 180 nM, RXRa partner concentration 90 nM)
In short: as §1

[7] = test system: PPARg:RXRa 270nM:90nM, anti-RXR (NR concentration 270 nM, RXRa partner concentration 90 nM)
In short: as §1

[8] = test system: PPARg:RXRa 30nM:10nM, anti-RXR (NR concentration 30 nM, RXRa partner concentration 10 nM)
In short: as §1

[9] = test system: PPARg:RXRa 90nM:30nM, anti-RXR (NR concentration 90 nM, RXRa partner concentration 30 nM)
In short: as §1

| Sequence | PBM binding z-score [1] | PBM binding z-score [2] | PBM binding z-score [3] | PBM binding z-score [4] | PBM binding z-score [5] | PBM binding z-score [6] | PBM binding z-score [7] | PBM binding z-score [8] | PBM binding z-score [9] |
| --- | --- | --- | --- | --- | --- | --- | --- | --- | --- |
| CCTACAGGGCCAAGGTCATTGATCAGTCAAAGCA | 3.24 | 3.38 | 0.911 | -0.2 | 3.78 | 2.72 | 3.94 | 1.45 | 3.32 |
| ATCGAAAGGTCGTGAAGTGAGTATACAGAAAGGC | 4.52 | 3.75 | 0.493 | 0.774 | 4.76 | 3.21 | 3.51 | 1.42 | 2.63 |
| CGTCAAAGTTCAAGGTAAAGTAACAGAAAGCAGC | 5.75 | 5.37 | 2.35 | 0.837 | 4.4 | 4.51 | 5.07 | 2.5 | 3.89 |
| CCTACTGGGCAAAAAAGGTCATTGATGCCGATAA | 3.26 | 4.69 | 3.15 | -0.0939 | 4.85 | 1.45 | 2.78 | 0.775 | 1.99 |
| TCTAGCTGGTCACGGAGGTCACACACGACGGGTA | 3.41 | 3.79 | 2.37 | 0.0556 | 3.88 | 3.35 | 3.83 | 2.33 | 3.14 |
| GCTTACGGGTCAAAGGTTAAAGCATGAATAGAAT | 7.68 | 6.08 | 0.955 | 0.412 | 7.2 | 11.8 | 9.59 | 9.12 | 10.3 |
| CCTTACGGGTCACTCAAGGTTATAGCATCGGAGT | 5.96 | 7.83 | 3.32 | -0.133 | 4.73 | 3.97 | 4.48 | 1.55 | 3.36 |
| AGTCAAAGTTCATCAAGGTAACGTAAGATATGCT | 6.08 | 5.78 | 4.24 | 1.31 | 4.64 | 6.46 | 6.38 | 3.52 | 5.75 |
| CGTCAAAGTTCATGGTAACGTAACAGAAAGCAGC | 6.57 | 5.67 | 3.17 | 1.2 | 4.95 | 5.02 | 5.36 | 2.39 | 4.08 |
| CCTAGTGGGTCAGGAGGTCACACACCGGATATGA | 4.27 | 4.06 | 1.62 | 0.0765 | 5.31 | 7.91 | 6.77 | 4.29 | 6.31 |
| CCTACTGGGCCACGAAAGGTGATTGATTCAGTGA | -0.0481 | 0.0469 | -0.496 | -0.883 | 1.75 | 2.08 | 1.68 | 0.232 | 0.958 |
| AGAATGAGGTTACCAAAGATCAGTGAAACGCTTG | 1.73 | 6.11 | 0.0874 | -0.00616 | 3.4 | 2.6 | 2.57 | 1.19 | 2.06 |
| CTCGAAAGGGCGTGCTCAGGTGAGTATACCAAAC | 0.538 | 0.109 | -0.329 | -0.824 | 0.533 | -0.312 | 0.0309 | -0.439 | -0.22 |
| ATATGTAGGTTACCGGGTCATTCAGTTTGCGCAT | 3.18 | 3.3 | 1.31 | 0.869 | 5.44 | 8.51 | 7.05 | 4.85 | 6.88 |
| CCTAGTTGGTCAAGGTCCCACACGCTATAGGTAC | 0.27 | 0.395 | 0.55 | -0.02 | 0.398 | 0.782 | 0.497 | -0.0168 | 0.409 |
| CGTCAAAGTTCAAGGTAATGTAACAGAAAGCAGC | 5.9 | 5.34 | 2.54 | 1 | 4.74 | 4.21 | 5.13 | 2.14 | 3.68 |

— the supplement of paper PMC6555819
